Data published in PubChem BioAssay AID463173 (ICCB-Longwood Screening Facility, Harvard Medical School, 2010).
Hit rate of the full screen: of about 52,000 compounds, about 4,300 (8.3%) were called active. The sample holds actives, similar compounds and a random draw of the others, so the mix is not that of the screen. Values without a mark were called inactive. Rule as the data show it: active = survival mostly below about 52% (no sharp cut-off); inactive = mostly above about 56%.

The compounds below were run on DeltatarO mutant (assay: S. aureus survival, RN4220 and DeltatarO strains – OD600, teichoic acid synthesis inhibitors, primary screen (AID 463173)). Settings: S. aureus RN4220 wild type/DeltatarO growth, OD600, 18 h, stronger effect = lower value, screened at 18.75 µg/mL (by protocol).

Row | Compound | survival
1 | COc1ccc(CNC(=O)C2CCN(c3nc4ccccc4[nH]3)CC2)cc1OC | 55%
2 | Cc1ccc(CN(Cc2ccco2)C(=O)c2ccccc2Br)o1 | 47%
3 | NC(=O)C1CCN(S(=O)(=O)c2ccc(N3CCCCS3(=O)=O)cc2)CC1 | 116%
4 | Clc1ccc(NCc2nc3ccccc3n2CCOc2ccccc2)cc1 | 50%
5 | O=C(CN1C(=O)C2CCCCN2c2ccc(C(=O)N3CCCC3)cc21)NCc1cccc(Cl)c1 (stereo not given) | 68%
6 | Cc1ccc(N2C(=O)[C@@H]3CSC(c4ccc(Cl)cc4)N3C2=O)cc1 (stereo not given in full) | 69%
7 | Cc1ccc(C)c(-n2cc(-c3ccccc3)nc2SCC(=O)Nc2ccccc2)c1 | 96%
8 | O=C(/C=C/c1ccco1)Nc1ccc(-c2cc3ccccc3oc2=O)cc1 | 50%
9 | COc1ccccc1N1CCN(S(=O)(=O)c2ccc(F)c(C(=O)Nc3ccc(C)c(F)c3)c2)CC1 | 93%
10 | CCCN(CCC)CCNC(=O)c1cc(-c2ccc(Br)s2)nc2ccccc12 | 68%
11 | CCN(CC)c1ccc(NC(=O)Cn2ncc3c(C)n(Cc4ccccc4F)c(C)c3c2=O)c(C)c1 | 79%
12 | CC(=O)Nc1ccccc1N1CCCCC1 | 100%
13 | CCCCN(C)CC(O)Cn1cc(/C=C/C(=O)c2ccc(C)cc2)c2ccccc21 (stereo not given) | 6% (active)
14 | O=C(/C=C/c1ccco1)NC(=S)Nc1ccccc1O | 100%
15 | CC(C)Oc1ccc(CNC(=O)c2ccccc2NC(=O)c2nsc3ccccc23)cc1 | 122%
16 | CN(Cc1ccc(F)cc1)S(=O)(=O)c1nnc(NC(=O)c2ccccc2)s1 | 102%
17 | COc1ccc(CCNC(=O)C(=O)NCC(c2ccco2)S(=O)(=O)c2cccs2)cc1 (stereo not given) | 99%
18 | COc1cccc(NS(=O)(=O)c2ccc3c(c2)[C@H]2C=CC[C@H]2[C@@H](c2ccccc2Cl)N3)c1 | 163%
19 | Cc1cc(C)cc(NC(=O)C2CCC(CNS(=O)(=O)c3ccc4c(c3)C(C)(C)C(=O)N4C)CC2)c1 (stereo not given) | 102%
20 | CCn1nnc2cc(C(=O)Nc3cccc(C)c3C)ccc21 | 72%
21 | CCOC(=O)c1ccc(N2C(=O)c3n[nH]c(-c4ccco4)c3C2c2ccc(F)cc2)cc1 (stereo not given) | 22% (active)
22 | CC1=C(c2ccc(Cl)cc2)S(=O)(=O)N=C1N1CCN(c2cccc(C)c2)C(C)C1 (stereo not given) | 89%

Row | Compound | survival
23 | Cc1ccc(S(=O)(=O)N(CC(=O)NCCc2ccc(Cl)cc2)c2ccccc2C)cc1 | 49% (active)
24 | COc1cccc(-c2cc(C(=O)NCCc3ccc(OC)c(OC)c3)no2)c1 | 173%
25 | CCSc1ncc(Cl)c(C(=O)Nc2ccc(S(=O)(=O)N(C)c3ccccc3)cc2)n1 | 71%
26 | CCCCNC(=O)[C@@H](c1ccccc1)N1Cc2ccccc2C1=O | 54%
27 | Cc1ccc(C(C(=O)NC2CCCCC2)N(C)Cc2ccccc2)cc1 (stereo not given) | -3% (active)
28 | CCCOC(=O)CSc1ncnc2sc3c(c12)CCC(C)C3 (stereo not given) | 7% (active)
29 | Cc1ccc(C)c(Cn2c(=O)n(-c3ccc(Cl)cc3)c(=O)c3c(C)c(C)sc32)c1 | 76%
30 | COc1ccc(-c2noc(CN(C(=O)Cc3ccc(C)cc3)C(C)C)n2)cc1 | 16% (active)
31 | CCN(CC)C(=O)C1CCN(Cc2cccc(OC)c2OC)CC1 | 99%
32 | O=C(OCC(=O)N1CCc2ccccc21)c1ccccc1 | 92%
33 | CCCOC(=O)c1ccc(Cn2nnc3sc4c(c3c2=O)CCC(C)C4)cc1 (stereo not given) | 79%
34 | COC(=O)c1ccccc1NC(=O)c1ccc(COc2cc(C)cc(C)c2)o1 | 40%
35 | Cc1cccc(OCc2nnc(SCC(N)=O)o2)c1 | 91%
36 | Cc1ccc(-n2nc3ccc(NC(=O)c4oc5ccccc5c4C)cc3n2)cc1 | 31% (active)
37 | COc1ccccc1N1CCN(c2ncnc3c2cnn3C)CC1 | 83%
38 | Cc1ccc(Nc2c3c(nc4nncn24)CCC3)cc1C | 55%
39 | N#C/C(=C\c1ccc(-c2ccc(F)cc2F)o1)c1nc2ccccc2[nH]1 | 22% (active)
40 | O=C(CSc1nc2c([nH]c3ccccc32)c(=O)n1-c1ccccc1)Nc1cccc(C(F)(F)F)c1 | -4% (active)
41 | O=C(Nc1ccc(S(=O)(=O)N2CCC(c3nc4ccccc4s3)CC2)cc1)c1ccc(F)cc1 | 63%
42 | Cc1ccccc1NC(=O)CN1CCCC1 | 70%
43 | CCCCc1ccc(NC(=O)Cn2nnc3sc4c(c3c2=O)CCC(C)C4)cc1 (stereo not given) | 58%
44 | CCOc1ccc(S(=O)(=O)N(CC(=O)NCCc2ccc(OC)c(OC)c2)c2ccccc2)cc1 | 49%

Row | Compound | survival
45 | CCOc1ccc(NC(=O)Cn2cc(C(=O)c3ccc(CC)cc3)c(=O)c3cc(OC)c(OC)cc32)cc1 | 98%
46 | CCOC(=O)Cn1c(=O)n(-c2ccccc2OC)c2nc(-c3ccc(C(C)C)cc3)nc(C(N)=O)c21 | 86%
47 | COc1ccc(C(=O)c2sc(Nc3cc(Cl)ccc3C)nc2N)cc1OC | 131%
48 | COc1ccccc1OCCn1c(COc2cc(C)ccc2C)nc2ccccc21 | 61%
49 | Clc1cccc(CNNc2nc(N3CCCCC3)nc(N3CCCCC3)n2)c1 | 98%
50 | COc1ccc(NC(=O)Cn2c(=O)c3cccn3c3ccccc32)cc1 | 49%
51 | Cc1ccc(S(=O)(=O)Nc2cc3c(C(=O)OCc4ccccc4)c(C)oc3c3ccccc23)c(C)c1 | 56%
52 | CC1CN(C(=O)N2CCC(C(=O)NCc3ccccc3F)CC2)c2cc(Cl)ccc2O1 (stereo not given) | 60%
53 | COc1ccc(OCCn2cc(C(=O)c3ccco3)c3ccccc32)cc1 | 56%
54 | COc1ccc(-n2c(=O)c3c4c(sc3n3c(SCCC(C)C)nnc23)COC(C(C)C)C4)cc1 (stereo not given) | 59%
55 | COc1ccc(Cl)cc1NC(=O)c1noc2c1CCc1ccccc1-2 | 71%
56 | N#Cc1c(NC(=O)c2cccs2)sc2c1CCCCC2 | 87%
57 | CNS(=O)(=O)c1cn(CC(=O)Nc2cccc(C(F)(F)F)c2)cc1S(=O)(=O)NC | 107%
58 | O=C(c1ccco1)n1nc(-c2ccc(Cl)cc2)nc1NCc1ccc(F)cc1 | 80%
59 | O=C(NC1CCCC1)c1ccc(CSc2nc3cccnc3n2Cc2ccccc2)cc1 | 95%
60 | O=C(NC1CCCCC1)c1ccc(Cn2c(SCc3cccc(F)c3)nc3cccnc32)cc1 | 81%
61 | O=S(=O)(c1ccc2nc(Nc3cccc(F)c3)ccc2c1)N1CCCC1 | 72%
62 | Cc1ccc(-c2nc3cc(C(C)C)ccc3o2)cc1NC(=O)c1cc2ccccc2o1 | 19% (active)
63 | CCCn1c(=O)c2sccc2n2c(CCCC(=O)Nc3ccc(Oc4ccccc4)cc3)nnc12 | 88%
64 | CC1CCN(C(=O)Cn2c(SCC(=O)Nc3ccc(F)cc3)nc3ccccc32)CC1 | 96%
65 | CCOC(=O)c1cc(-c2ccccc2)n(CCC(=O)NCCc2cccc(C)c2)c1C | 58%
66 | CCOc1ccc(NC(=O)c2c(NC(=O)c3ccncc3)sc3c2CCC(C(C)(C)C)C3)cc1 (stereo not given) | 113%

Row | Compound | survival
67 | CSc1ccc(CCNc2ncnc3onc(C)c23)cc1 | 98%
68 | COc1ccc(-c2nn(-c3ccccc3)cc2C(=O)Nc2ccccc2OC)cc1 | -2% (active)
69 | COc1cccc(NC(=O)CC(C)S(=O)(=O)c2ccc3c(c2)NC(=O)CO3)c1 (stereo not given) | 115%
70 | CC(C)c1ccc(NC(=O)c2ccc(CN3CC(=O)N4CCCCC4C3=O)cc2)cc1 (stereo not given) | 77%
71 | Cc1ccc(Cl)cc1NC(=O)CCC(=O)NCc1ccco1 | 74%
72 | COc1ccc(CNc2nc(-c3ccc(Cl)cc3)nn2C(=O)c2ccccc2)cc1 | 36% (active)
73 | CC(=O)Nc1ccc(S(=O)(=O)NCCc2csc3nc(-c4ccc(Cl)cc4)nn23)cc1 | 70%
74 | COc1ccc(C(=O)OCc2cc(=O)n3nc(C4CC4)sc3n2)cc1OC | 91%
75 | O=C(NCCN1CCN(c2ccccc2)CC1)Nc1ccccc1Br | 87%
76 | COC(=O)C1=CN(CCCN2CCCC2=O)C=C(C(=O)OC)C1c1cccs1 | 77%
77 | Cc1nn2c(=O)cc(COc3ccc(/C=C(\C#N)C(=O)Nc4ccccc4)cc3Cl)nc2s1 | 49% (active)
78 | CCOc1ccccc1CNC(=O)C1CCN(S(=O)(=O)c2ccc3[nH]c(=O)ccc3c2)CC1 | 25% (active)
79 | COc1cccc(OCc2nc3ccccc3n2Cc2ccccc2)c1 | 62%
80 | COc1cccc(C2Nc3ccccc3-c3nnc(SCc4ccccc4)nc3O2)c1OC (stereo not given) | 140%
81 | COc1ccc(NC(=O)Cn2nnc(C(=O)NCc3ccc4c(c3)OCO4)c2N)cc1 | 76%
82 | O=C(c1cccc(Cl)c1)N1c2ncnn2C2(CCCCC2)[C@@H]2CCCC[C@@H]21 | 80%
83 | Cc1ccc(C)c(Nc2nn3c(=O)c4cc5c(cc4nc3s2)OCO5)c1 | 37% (active)
84 | Cc1ccc(OCC(=O)Nc2cc(-c3nc4ccccc4[nH]3)ccc2C)c(C)c1 | 78%
85 | COc1ccc(NC(=O)CN2C(=O)C(c3ccccc3)=NC23CCC(C)CC3)cc1Cl (stereo not given) | 73%
